PLK1 PBD inh: inhibitors of human PLK1 polo-box domain binding; P53350; Plk1 PBD binding of FITC phosphopeptide, fluorescence polarization; Potency, µM, hits mostly inhibitors; 360,000 compounds, 2.8% hits; also: series mostly up to about 57 µM; nearly all actives have a fitted effect of over 65% in size
VDR inhibitor: vitamin D3 receptor (human) inhibition; P11473; Potency, µM, actives largely listed as inhibitors; AID 504847; 400,000 compounds, 0.93% hits; VDR-SRC2-3 peptide fluorescence polarization, 2 h
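VDR–SRC2-3 interaction, FP format. Cmpds 23 nl via pintool, brief spin, 2 h ambient incubation.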
CBFb-RUNX1 inh: CBF-beta/RUNX1 interaction disruption; Potency, µM (titrated, usually from 59.8 µM), actives largely listed as inhibitors; AID 1477; AlphaScreen CBFb-His/RUNX1-biotin binding, biochemical; 230,000 tested, under 10 active
Target sequence (Q01196 whole entry, looked up): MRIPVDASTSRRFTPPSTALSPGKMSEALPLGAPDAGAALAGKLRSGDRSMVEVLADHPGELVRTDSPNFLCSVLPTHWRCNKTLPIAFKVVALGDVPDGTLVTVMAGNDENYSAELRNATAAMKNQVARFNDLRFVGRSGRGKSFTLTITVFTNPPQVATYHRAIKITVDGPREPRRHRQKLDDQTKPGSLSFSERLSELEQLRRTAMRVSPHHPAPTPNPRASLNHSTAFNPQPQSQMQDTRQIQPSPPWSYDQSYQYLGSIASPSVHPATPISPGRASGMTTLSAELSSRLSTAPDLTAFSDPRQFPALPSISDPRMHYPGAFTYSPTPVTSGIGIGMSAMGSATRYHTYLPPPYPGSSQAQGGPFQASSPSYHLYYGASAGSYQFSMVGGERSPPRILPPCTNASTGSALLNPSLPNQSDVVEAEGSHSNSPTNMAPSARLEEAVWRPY
Target sequence (Q13951 whole entry, looked up): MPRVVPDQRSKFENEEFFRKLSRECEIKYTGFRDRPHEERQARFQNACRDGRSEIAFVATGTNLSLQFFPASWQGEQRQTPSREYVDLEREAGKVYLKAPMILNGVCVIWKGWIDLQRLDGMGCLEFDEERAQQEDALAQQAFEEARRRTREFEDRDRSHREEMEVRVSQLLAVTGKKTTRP
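Proteins preincubated together for 20 min at RT before compound addition; 15 min later, nickel and streptavidin beads were added and left 90 min prior to AlphaScreen measurement.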
hERG WT inh: inhibitors of human wildtype KCNH2 potassium channel; U2OS, BacMam KCNH2, thallium flux FluxOr; hits give low values; activity change, % at 1.84 µM; AID 720551; 340,000 compounds, 0.37% hits; Q12809;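 active = maximum activity change below -70%; inconclusive = maximum activity change between -70% and -50%; inactive = maximum activity change above -50%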
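U2OS cells transduced with wild-type KCNH2 virus are loaded with FluxOr dye for 45 min, and thallium flux is measured in kinetic reads before and after stimulation buffer. Rate constants are normalized to DMSO controls.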
KCNH2 3.1 inh: inhibitors of human KCNH2 3.1 potassium channel isoform. U2OS KCNH2 3.1, thallium flux FluxOr; hits give low values. activity change, % (tested at about 1.8 µM). 340,000 compounds, 0.95% hits. AID 720553;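 active = maximum activity change below -70%; inconclusive = maximum activity change from -70% to -50%; inactive = maximum activity change above -50%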;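 also: thallium influx rate constant from kinetic fluorescence after stimulation buffer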
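Steps: virus added to U2OS suspension (4 h, RT, dark); medium with 10% FBS added, cells plated, 37 C overnight; FluxOr/Red40 loading buffer 45 min RT; stimulation buffer, 2 min kinetic read; rate constant normalized.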
MBNL1 CUG block: inhibitors of human MBNL1 binding to CUG repeat RNA; Q9NR56; TR-FRET MBNL1-His/biotin-(CUG)12 binding, 665/545 ratio; Potency, µM (highest dose often 57.5 µM), hits mostly inhibitors; 280,000 compounds, 0.036% hits; active = well fitted inhibition curve with a large enough effect in the signal ratio, with a control signal flat, not every such curve was filed as active; inconclusive = small, poorly fitted or top-dose-only effect, or effect the other way, or a change in a side signal; inactive = no such curve, though single readings can be large or run the other way; the % refers to the signal ratio
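Compound titration spanned 92 nM–58 uM against the MBNL1-His/biotin-(CUG)12 complex. After 60 min at room temperature with 5 nM streptavidin-XL665 and 0.055 ng/ul terbium anti-His, ratiometric 665/545 nm emission (Ex 340 nm) normalized to controls.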
TbPYK confirm: confirmation of Trypanosoma brucei pyruvate kinase inhibitors; shares compounds with PLK1 PBD inh; recombinant TbPYK, Kinase-Glo ATP luminescence; Potency, µM (top dose mostly 76.9 µM), actives largely listed as inhibitors; 890 compounds, 67% hits; AID 720569; also: nearly all actives have a fitted effect of over 70% in size
TbPYK ADP-Glo: inhibits T. brucei pyruvate kinase in orthogonal ADP-Glo assay; shares compounds with PLK1 PBD inh; recombinant TbPYK, ADP-Glo luminescence, 60 min; Potency, µM (highest dose often 76.9 µM), actives largely listed as inhibitors; 890 compounds, 62% hits; AID 720584; also: nearly all actives have a fitted effect of over 75% in size
Of the large screens only hits and unclear results are named; the others gave an inactive call (follow-up assays come after a bar, where shown). Hits are enriched below; roughly 3.8% of the tested compounds scored in any of these assays. Unless noted, calls follow the shape of the dose curve; as a rule, active = well fitted curve in the direction sought with a large enough effect; inconclusive = small, poorly fitted or top-dose-only effect, or another doubt; inactive = no such curve, though single readings can be large; an effect the other way counts as inactive or inconclusive.

O=C(NCCc1ccccc1)c1ccc(CSc2nc3ccncc3n2Cc2ccc(F)cc2)cc1	none (no result: PLK1 PBD inh, CBFb-RUNX1 inh, hERG WT inh, KCNH2 3.1 inh, MBNL1 CUG block)
COc1ccc(N2CC(c3nc(-c4cc(OC)c(OC)c(OC)c4)no3)CC2=O)cc1Cl (stereo unspecified)	none (no result: PLK1 PBD inh, CBFb-RUNX1 inh, hERG WT inh, KCNH2 3.1 inh, MBNL1 CUG block)
N#Cc1cc2c(nc1SCC(=O)N1CCCCC1)CCCCC2	PLK1 PBD inh 27µM, VDR inhibitor inconclusive | TbPYK confirm 13µM | TbPYK ADP-Glo 13µM
NC(N)=NCCC[C@@H](N)C(=O)NCC(=O)N[C@@H](CC(=O)O)C(=O)N[C@@H](Cc1c[nH]c2ccccc12)C(=O)O	none (no result: PLK1 PBD inh, hERG WT inh, KCNH2 3.1 inh, MBNL1 CUG block)
O=C1ON=C(c2ccc([N+](=O)[O-])cc2)/C1=C/c1ccccc1O	PLK1 PBD inh 1.7µM, VDR inhibitor 79µM, MBNL1 CUG block inconclusive (no result: CBFb-RUNX1 inh) | TbPYK confirm inconclusive | TbPYK ADP-Glo inactive
CCn1c(C)nc2cc(C(=O)NNC(=O)c3ccc(C)cc3)ccc21	none (no result: CBFb-RUNX1 inh, MBNL1 CUG block) | TbPYK confirm inconclusive | TbPYK ADP-Glo inconclusive
CC1(C)CC(=O)C(C(c2ccco2)C2C(=O)CC(C)(C)CC2=O)C(=O)C1	PLK1 PBD inh 6.7µM, VDR inhibitor inconclusive | TbPYK confirm 11µM | TbPYK ADP-Glo inconclusive
COc1ccc(-n2nnnc2Sc2ccc(S(=O)(=O)N3CCOCC3)cn2)cc1	PLK1 PBD inh 9.5µM, VDR inhibitor inconclusive | TbPYK confirm 14µM | TbPYK ADP-Glo 18µM
Cn1c(Cc2cccs2)nnc1SCC(=O)Nc1ccccc1F	none (no result: CBFb-RUNX1 inh, MBNL1 CUG block)
CN1c2ccccc2N(C)C1(C)c1ccccc1	PLK1 PBD inh 4.2µM, VDR inhibitor inconclusive (no result: MBNL1 CUG block) | TbPYK confirm 3.2µM | TbPYK ADP-Glo 5µM
Clc1ccc(CSc2nccn2Cc2ccccc2)cc1	none | TbPYK confirm 1.3µM | TbPYK ADP-Glo 1.1µM
COc1ccc(NC(=S)NCC(c2cccnc2)N2CCOCC2)cc1 (stereo unspecified)	none
COC(=O)c1ccc2nc(-c3ccco3)c(Cc3ccccc3C(F)(F)F)n2c1	PLK1 PBD inh inconclusive (no result: VDR inhibitor, CBFb-RUNX1 inh, hERG WT inh, KCNH2 3.1 inh, MBNL1 CUG block) | TbPYK confirm inconclusive | TbPYK ADP-Glo inconclusive
CCOc1cc2c(c3c1C(c1ccccc1)N(S(=O)(=O)c1ccc(C)cc1)C3)C(=O)C=CC2=O (stereo unspecified)	PLK1 PBD inh inconclusive (no result: VDR inhibitor, CBFb-RUNX1 inh, hERG WT inh, KCNH2 3.1 inh, MBNL1 CUG block) | TbPYK confirm 1.6µM | TbPYK ADP-Glo 2.8µM
Cc1ccc2sc(NNC(=O)C3COc4ccccc4O3)nc2c1C (stereo unspecified)	none | TbPYK confirm inconclusive | TbPYK ADP-Glo inconclusive
O=c1c2oc3ccccc3c2n(Cc2cccc(F)c2)c(=O)n1Cc1ccco1	none (no result: PLK1 PBD inh, CBFb-RUNX1 inh, hERG WT inh, KCNH2 3.1 inh, MBNL1 CUG block)
COc1cc(Cl)c(NS(=O)(=O)c2ccc(-c3coc(C)n3)cc2)c(OC)c1	none (no result: PLK1 PBD inh, CBFb-RUNX1 inh, hERG WT inh, KCNH2 3.1 inh, MBNL1 CUG block)
CNc1cccc(-c2cccc(O)c2)n1	none (no result: VDR inhibitor, CBFb-RUNX1 inh, hERG WT inh, KCNH2 3.1 inh, MBNL1 CUG block)
O=C(Nc1ccc([N+](=O)[O-])cn1)c1cc(-c2cccc(Cl)c2)nc2ccccc12	hERG WT inh inconclusive, KCNH2 3.1 inh inconclusive, MBNL1 CUG block inconclusive
Cn1c(=O)c(C(=O)CN2CCCc3ccccc32)c(N)n(Cc2ccccc2)c1=O	none
Cc1cccc(OCC(=O)NC(=S)NNC(=O)c2ccncc2)c1	PLK1 PBD inh 5.3µM, VDR inhibitor 71µM (no result: CBFb-RUNX1 inh) | TbPYK confirm 3.5µM | TbPYK ADP-Glo 5.6µM
Oc1ccccc1Nc1nc(-c2ccccc2)c2cc(Cl)ccc2n1	none (no result: PLK1 PBD inh, CBFb-RUNX1 inh, hERG WT inh, KCNH2 3.1 inh, MBNL1 CUG block)
Cc1c(N2C(=O)/C(=C\c3ccccc3O)SC2=S)c(=O)n(-c2ccccc2)n1C	PLK1 PBD inh 1.7µM, VDR inhibitor inconclusive | TbPYK confirm 4.5µM | TbPYK ADP-Glo 7.9µM
CCN(CC)S(=O)(=O)c1ccc(C(=O)NC(=S)N(CCC#N)Cc2cccnc2)cc1	none | TbPYK confirm 13µM | TbPYK ADP-Glo 13µM
CC(C)(NC(=O)c1ccccc1)c1nc2ccccc2s1	PLK1 PBD inh 12µM, VDR inhibitor inconclusive (no result: CBFb-RUNX1 inh, MBNL1 CUG block) | TbPYK confirm 8.9µM | TbPYK ADP-Glo 10µM
COC(=O)c1ccc2nc(-c3ccco3)c(Cc3cccc(F)c3)n2c1	PLK1 PBD inh inconclusive (no result: VDR inhibitor, CBFb-RUNX1 inh, hERG WT inh, KCNH2 3.1 inh, MBNL1 CUG block) | TbPYK confirm 11µM | TbPYK ADP-Glo 7.9µM
Cc1ccc(S(=O)(=O)N2CCN(c3nc(-c4cncs4)nc4ccccc34)CC2)cc1	none (no result: PLK1 PBD inh, CBFb-RUNX1 inh, hERG WT inh, KCNH2 3.1 inh, MBNL1 CUG block)

Source: PubChem BioAssay (National Center for Advancing Translational Sciences (NCATS))
